Bioassay records as filed in PubChem.
Mtb FBA inh: Mtb FBA enzyme inhibitors, primary screen, biochemical, fluorescence, strain H37Rv. inhibition, % at 1 µM. purified M. tuberculosis FBA, fluorescence read-out. 2.3% of 360,000 active. Fructose-bisphosphate aldolase (Mycobacterium tuberculosis (strain ATCC 25618 / H37Rv)), …;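 further: 0% = vehicle and 100% = reference inhibitor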
Target sequence (P9WQA3 whole entry, looked up): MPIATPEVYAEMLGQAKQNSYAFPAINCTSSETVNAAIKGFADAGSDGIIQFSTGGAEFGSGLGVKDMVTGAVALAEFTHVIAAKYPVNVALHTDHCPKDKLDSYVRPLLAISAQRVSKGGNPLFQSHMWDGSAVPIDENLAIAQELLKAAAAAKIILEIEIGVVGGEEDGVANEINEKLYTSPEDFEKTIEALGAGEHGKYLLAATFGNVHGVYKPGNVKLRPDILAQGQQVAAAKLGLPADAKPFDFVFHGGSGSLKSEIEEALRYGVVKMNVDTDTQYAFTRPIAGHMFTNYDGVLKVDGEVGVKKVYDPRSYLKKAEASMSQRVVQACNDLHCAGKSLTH
RecA splice inh: Mtb RecA intein splicing inhibitors, primary screen, biochemical, fluorescence, HTS; Protein RecA (Mycobacterium tuberculosis (strain ATCC 25618 / H37Rv)), P9WHJ3; cell-free RecA intein splicing; inhibition, % (test concentration not listed); 0.75% of 290,000 active; AID 2221, 2009; in the data active means inhibition above about 30%;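 further: 0% = vehicle wells and 100% = reference inhibitor control wells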
GDH-TPI counter-1: GDH-TPI coupling enzyme inhibitors, primary screen, artefact control for M. tuberculosis FBA inhibitor project, biochemical, absorbance, full deck; AID 588335, 2011; inhibition, % at 4.8 µM; GDH-TPI coupled enzyme counterscreen, NADH absorbance; 1.2% of 360,000 active; in the data active means inhibition above about 30%;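 further: 0% = DMSO wells and 100% = wells lacking the enzyme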
CCHF vOTU inh: CCHFV vOTU protease inhibitors, primary screen, biochemical, Pep-AMC substrate, fluorescence | 0.55% of 370,000 active | inhibition, % at 11.5 µM | Crimean-Congo hemorrhagic fever virus L polyprotein viral ovarian tumor (vOTU) protease …; in the data active means inhibition above about 30%; further: 0% = vehicle wells with enzyme and 100% = no enzyme wells
Mtb FBA inh conf: M. tuberculosis aldolase blockers, biochemical, fluorescence, strain H37Rv, confirmation. 78% of 5,600 active. purified M. tuberculosis FBA, fluorescence read-out. shares compounds with Mtb FBA inh. inhibition, % at 1 µM. AID 651616, 2012;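 further: 0% = vehicle wells and 100% = reference inhibitor wells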
GDH-TPI counter-2: GDH-TPI coupling enzyme inhibitors, artefact control for M. tuberculosis FBA inhibitor project, biochemical, fluorescence, high throughput. inhibition, % at 1 µM. 81% of 5,600 active. shares compounds with Mtb FBA inh. GDH-TPI coupled enzyme counterscreen. AID 652141, 2013; in the data active means inhibition above about 10%
Numbers without * were called inactive. Compounds with a hit are over-represented: about 4.2% of the library has one in this group of screens. Unless noted, no stated cut-off is given here; in the data, active means inhibition above about 27%; inactive means the rest.

`CCCCc1cc(=O)oc2cc(C)cc(OCC(=O)NCCN3CCOCC3)c12` gave Mtb FBA inh 51*, RecA splice inh -4, GDH-TPI counter-1 15, CCHF vOTU inh -12, Mtb FBA inh conf active and GDH-TPI counter-2 170*.
`O=C(Nc1ccc2oc(-c3cccc4ccccc34)nc2c1)c1ncn[nH]1` gave Mtb FBA inh 66*, RecA splice inh -2, GDH-TPI counter-1 36*, CCHF vOTU inh 2, Mtb FBA inh conf 36* and GDH-TPI counter-2 29*.
`Cn1cc(/C=C(\NC(=O)c2ccccc2)C(=O)NCCN2CCOCC2)c2ccccc21` gave Mtb FBA inh -6, RecA splice inh -3, GDH-TPI counter-1 29 and CCHF vOTU inh 19.
`Cc1cc(NCCN(C)C)n2nc(-c3cccs3)cc2n1` gave Mtb FBA inh 22, RecA splice inh -2, GDH-TPI counter-1 9 and CCHF vOTU inh -13.
Screening Cn1c(=O)oc(=O)c2ccccc21 returned Mtb FBA inh 94*, GDH-TPI counter-1 17, CCHF vOTU inh -40, Mtb FBA inh conf 135* and GDH-TPI counter-2 116*.
COc1cc(/C=N/NC(=O)c2ccncc2)ccc1OC(=O)c1ccco1 was read as Mtb FBA inh -3, RecA splice inh 25, GDH-TPI counter-1 13 and CCHF vOTU inh -3.
Cc1ccccc1CS(=O)(=O)CCC(=O)N1CCN(c2ccc(N3CCOCC3)nn2)CC1 was read as Mtb FBA inh 35*, RecA splice inh -5, GDH-TPI counter-1 0, CCHF vOTU inh -47, Mtb FBA inh conf 66* and GDH-TPI counter-2 60*.
For Cc1onc(-c2ccccc2Cl)c1C(=O)Nc1nnc(-c2ccc(Cl)cc2Cl)s1 the results were Mtb FBA inh 62*, RecA splice inh 7, GDH-TPI counter-1 21, CCHF vOTU inh 8, Mtb FBA inh conf 68* and GDH-TPI counter-2 57*.
For COc1ccc(-c2oc3ncnc(NCCN4CCOCC4)c3c2-c2ccc(OC)cc2)cc1 the results were Mtb FBA inh 12, RecA splice inh 4 and GDH-TPI counter-1 12.
Nc1c(C(=O)OCc2ccccc2)c2nc3ccccc3nc2n1Cc1cccs1 was read as Mtb FBA inh 51*, RecA splice inh -1, GDH-TPI counter-1 9, CCHF vOTU inh -16, Mtb FBA inh conf 168* and GDH-TPI counter-2 150*.
Screening CC1CCN(c2oc(-c3ccc(F)cc3)nc2C#N)CC1 returned Mtb FBA inh 97*, RecA splice inh 4, GDH-TPI counter-1 9, CCHF vOTU inh -19, Mtb FBA inh conf -1 and GDH-TPI counter-2 -2.
`COc1cc2c(cc1OC)-c1cc(Nc3ccccc3)nc(=O)n1CC2` gave Mtb FBA inh 9, RecA splice inh 14, GDH-TPI counter-1 18 and CCHF vOTU inh 5.
Screening Cc1cccc(NC(=O)CCc2ccc(N3C(N)=NC(N)=NC3(C)C)cc2)c1 returned Mtb FBA inh -1, GDH-TPI counter-1 7 and CCHF vOTU inh 2.
Screening N#Cc1nc(-c2ccc(Cl)cc2)oc1NCCc1ccccn1 returned Mtb FBA inh 28*, RecA splice inh 2, GDH-TPI counter-1 31*, CCHF vOTU inh -8, Mtb FBA inh conf 88* and GDH-TPI counter-2 82*.
Screening Cc1ccc(CNC(=O)CSc2ncc(C(=O)Nc3ccccc3)c(=O)n2C)cc1 returned Mtb FBA inh -3, RecA splice inh 1, GDH-TPI counter-1 -2 and CCHF vOTU inh -2.
For C[C@H](O)[C@@H]1C(=O)N2CCc3c([nH]c4ccccc34)[C@@H]2C[C@@H]1N(C)C(=O)Nc1ccc(Br)cc1 the results were CCHF vOTU inh -32.
CCCC(=O)Oc1ccc(C2NC(=O)c3ccccc3O2)cc1OC (stereo not given) was read as Mtb FBA inh 1, RecA splice inh 0, GDH-TPI counter-1 -3 and CCHF vOTU inh -7.
`COc1ccccc1CCNC(=O)C(=O)NCC1OCCN1S(=O)(=O)c1ccc(C)cc1` (stereo not given) gave Mtb FBA inh -1, RecA splice inh 1, GDH-TPI counter-1 -2 and CCHF vOTU inh 2.
